Inconclusive results are not listed. The source made the active and inactive calls. Unless noted, calls come from the whole dose curve; as a rule, active = well fitted curve in the direction sought with a large enough effect; inconclusive = small, poorly fitted or top-dose-only effect, or another doubt; inactive = no such curve, though single readings can be large; an effect the other way counts as inactive or inconclusive.
Assays:
[1] = qHTS to identify inhibitors of the type 1 interferon - major histocompatibility complex class I in skeletal muscle: primary screen against the NCATS Mechanism Interrogation Plate v5.0 (MIPE) Libary (AID 1347411);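 note: plate controls were vehicle for no effect and reference inhibitor for full effect; nearly all actives have a fitted effect of over 65% in size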
Outline: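 HLA-B HiBit myoblasts, dexamethasone-free medium + 4 ng/ml IFN-b, 24 h compound, 11-pt 1:3 from 46 uM final. Readout: Nano-Glo HiBiT lytic luminescence after 10 min lysis, RT.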

[2] = Primary qHTS for inhibitors of nuclear receptor binding SET domain protein 2 (NSD2) in an isogenic RCH-ACV NSD2 p.E1099K mutant (9B) (AID 1645876); note: nearly all actives have a fitted effect of over 70% in size; note: potency is the fitted concentration of half-maximal effect
[3] = biological target: Glutathione peroxidase 1 (Homo sapiens) (UniProt P07203); assay: Primary qHTS Assay for Inhibitors of Recombinant Selenoprotein Glutathione Peroxidase 1 (GPX1) (AID 1845191); note: nearly all actives have a fitted effect of over 65% in size; note: potency is the fitted concentration of half-maximal effect
Outline: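 GPX1 10 nM, GR 100 nM, GSH 1 mM, NADPH 0.5 mM, CHP 0.5 mM (final). 30-min cpd preincubation, RT. Ex340/Em450 read t=0, t=15 min.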

[4] = biological target: Phospholipid hydroperoxide glutathione peroxidase GPX4 (Homo sapiens) (UniProt P36969); assay: Primary qHTS Assay for Inhibitors of Recombinant Selenoprotein Glutathione Peroxidase 4 (GPX4) (AID 1845192); settings: outcome: dose series up to 50 µM unless noted; note: nearly all actives have a fitted effect of over 65% in size
Outline: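 qHTS, GR-coupled: GPX4 200 nM + cpd 30 min RT → GSH 1 mM, NADPH 0.5 mM, GR 100 nM → CHP 0.5 mM start; fluor 340/450 at t0 and t15 min; no-enzyme wells as control.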

[5] = qHTS drug screen for cell cycle checkpoint inhibitors in PARPi-resistant BRCA-mutant ovarian cancer cell lines. (AID 1963452; calls by dose curve); settings: PEO1/OlaR viability, CellTiter-Glo luminescence, 96 h, stronger effect = lower value
Outline: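 PEO1, PEO4 and PEO1/OlaR ovarian cancer cells, 600 per well, exposed 96 h at 37C to a dilution series. Viability read by CellTiter-Glo luminescence, normalized to DMSO and empty wells; activity summarized as Z-AUC.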

[6] = Primary qHTS for inhibitors of nuclear receptor binding SET domain protein 2 (NSD2) in an RCH-ACV wild type WT cells (2C) (AID 1645877); note: nearly all actives have a fitted effect of over 70% in size
[7] = measured here: PEO1 parental Z-AUC

Phospholipid hydroperoxide glutathione peroxidase GPX4 (Homo sapiens), sequence (P36969 whole entry, looked up): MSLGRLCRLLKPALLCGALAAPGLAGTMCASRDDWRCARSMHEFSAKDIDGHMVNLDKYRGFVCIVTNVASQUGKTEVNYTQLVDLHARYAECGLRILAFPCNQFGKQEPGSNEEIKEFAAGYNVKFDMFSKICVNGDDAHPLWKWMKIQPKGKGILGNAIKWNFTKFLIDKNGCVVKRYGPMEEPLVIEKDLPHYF
Glutathione peroxidase 1 (Homo sapiens), sequence (P07203 whole entry, looked up): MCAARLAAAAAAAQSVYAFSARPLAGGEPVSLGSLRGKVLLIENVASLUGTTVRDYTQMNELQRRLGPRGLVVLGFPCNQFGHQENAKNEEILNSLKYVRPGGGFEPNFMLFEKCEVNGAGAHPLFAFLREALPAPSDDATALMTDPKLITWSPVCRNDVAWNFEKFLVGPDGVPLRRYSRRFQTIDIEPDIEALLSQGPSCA

Structure (SMILES)	Potency [1]	Potency [2]	Potency [3]	Potency [4]	Z-AUC [5]	Z-AUC [5, 7]	Z-AUC ([5]; measured here: PEO4 Z-AUC)	Potency [6]
CCn1c(=O)c2c(nc(/C=C/c3ccc(OC)c(OC)c3)n2C)n(CC)c1=O	inactive	inactive	inactive	inactive	0.577 (inactive)	0.401	0.882	
O=C(O)CCNc1cc(N2CCc3ccccc3CC2)nc(-c2cccnc2)n1	inactive	inactive			1.21 (inactive)	0.839	0.897	inactive
CC(=O)N1CCN(c2ccc(NC(=O)Cc3cnc(-c4ccnc(F)c4)c(C)c3)nc2)CC1	inactive	inactive		inactive	1.31 (inactive)	1.23	0.947	inactive
Nc1nc(N)c2nc(-c3cccc(Cl)c3)c(N)nc2n1	inactive	1.05 µM (active)	4.09 µM (active)		-0.747 (inactive)	-0.162	-0.371	
C[C@H]1O[C@H](O[C@H]2[C@H](O)[C@@H](O)[C@@H](O[C@H]3[C@H](O)[C@@H](O)C(O)O[C@@H]3CO)O[C@@H]2CO)[C@H](O)[C@@H](O)[C@@H]1N[C@H]1C=C(CO)[C@@H](O)[C@H](O)[C@H]1O (stereo partly drawn)	inactive	inactive		inactive	0.621 (inactive)	1.06	0.614	inactive

Source: PubChem BioAssay (NCATS)
